Source: PubChem (several laboratories)
PfHsp90 yeast 2: growth inhibition of PfHsp90-expressing yeast, primary screen, antimalarial PfHsp90 inhibitor project, S. cerevisiae, BacTiter-Glo luminescence, single point, set 2. BacTiter-Glo ATP, 48 h; yeast lacking PDR1 and PDR3 efflux regulators. inhibition, % at 9.4 µM. hit rate 0.32% among 310,000;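 active = every replicate shows inhibition above about 80%, whatever the replicate mean, limit read from the data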;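 note: 0% = DMSO neutral controls and 100% = 20 µM radicicol positive controls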
TIM10 inh: growth inhibitors of isogenic TIM10 control yeast, primary screen, counter-screen for tim10-1 yeast inhibitor project, luminescence, uHTS | S. cerevisiae TIM10 strain growth, BacTiter-Glo luminescence, 24 h | inhibition, % at 10 µM | hit rate 1.4% among 330,000;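 active = inhibition of 40% or more at the single tested concentration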;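 note: wild-type TIM10 isogenic control strain grown at permissive 25 °C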
NALP3 yeast inh: NALP3 inflammasome inhibitors in reconstituted yeast, primary screen, luminescence, uHTS. hit rate 0.39% among 330,000. Yeast reconstituted NLRP3/ASC/caspase-1, beta-gal luminescence, 24 h. inhibition, % at 10 µM;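 active = inhibition of 50% or more; inactive = inhibition below 50%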;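 note: plate controls were induced DMSO wells for no effect and uninduced yeast grown without galactose for full effect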
tim23-1 inh: growth inhibitors of tim23-1 mutant yeast, primary screen, luminescence, uHTS | S. cerevisiae tim23-1 growth, BacTiter-Glo luminescence, 24 h | inhibition, % at 20 µM | hit rate 1.3% among 330,000;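 active = growth inhibition of the mutant yeast at or above 50%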;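 note: temperature-sensitive mutant grown at 25 °C; plate controls were DMSO-treated mutant yeast for no effect and medium wells lacking yeast for full effect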
SKKanGAS inh: S. pyogenes SKKanGAS growth inhibitors in kanamycin, primary screen, streptokinase expression inhibitor project, SKKanGAS strain, BacTiter-Glo luminescence. hit rate 1.3% among 300,000. inhibition, % at 7.5 µM. 6 h;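 active = mean replicate score, as percent of positive control median, at least 50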;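 note: strain carries kanamycin resistance gene driven by streptokinase promoter and grows in 40 µg/ml kanamycin; loss of luminescence reflects streptokinase promoter inhibition or plain growth inhibition; 0% = median of DMSO wells and 100% = positive control at its reference dose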
tim10-1 inh: growth inhibitors of tim10-1 mutant yeast, primary screen, luminescence, uHTS. S. cerevisiae tim10-1 ts strain growth, BacTiter-Glo, 24 h. inhibition, % at 20 µM. hit rate 2.2% among 330,000;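 active = inhibition of at least 40%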;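 note: mutant grown at 25 °C; 0% = DMSO wells with yeast and 100% = wells holding no yeast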
NALP3 yeast conf: NALP3 inhibitors retested in yeast, confirmation, luminescence, single concentration | inhibition, % at 10 µM | AID 435006, 2010 | hit rate 81% among 1,300 | yeast expressing human NALP3 | shares compounds with NALP3 yeast inh; in the data active = inhibition above about 48%
Casp1 ASC ctr: CASP1-PYCARD signaling inhibition in yeast, confirmatory test, counterassay for NLRP3 inhibitor program, one-dose. shares compounds with NALP3 yeast inh. yeast expressing Caspase-1-ASC, luminescence counter screen. inhibition, % at 10 µM. hit rate 66% among 1,000. AID 488784, 2010
NALP3 retest: NALP3 inhibitors in yeast, repeat test, confirmation, luminescence, single concentration, retest; hit rate 53% among 1,000; AID 488794, 2010; yeast expressing human NALP3, luminescence read-out; inhibition, % at 10 µM; shares compounds with NALP3 yeast inh
* = called active by the depositor; nt = no result shown. The list is not random: actives were taken first. Their share in the collection is about 4.6%. Cut-off read from the data, not from the text of the source, unless noted: active = inhibition above about 50%; inactive = the rest.

SMILES	PfHsp90 yeast 2	TIM10 inh	NALP3 yeast inh	tim23-1 inh	SKKanGAS inh	tim10-1 inh	NALP3 yeast conf	Casp1 ASC ctr	NALP3 retest
C[C@]12CCC3C(CC[C@H]4C[C@H](OC(=O)c5cccnc5)CC[C@]34C)C1CCC2=O (stereo partly drawn)	0	4	54*	30	nt	25	60*	nt	nt
Oc1ccc(/C=N/NP(=S)(c2ccccc2)c2ccccc2)cc1	-22	26	56*	42	8	26	74*	65*	57*
C[C@]12CC[C@H](O)CC1=CC[C@@H]1[C@@H]2CC[C@@]2(C)[C@H]1CC[C@]2(C)O	nt	19	59*	22	2	35	67*	59*	47
O=[N+]([O-])c1ccc(N2CCCCCC2)c2ncccc12	nt	-1	54*	10	18	16	56*	53*	52*
CC(=O)CC(=O)C1C(=O)N(C)C(=O)N(C)C1=O	4	-20	-9	-4	-7	-16	nt	nt	nt
Cc1cc(OCC(=O)NCc2ccc(S(N)(=O)=O)cc2)c2c3c(c(=O)oc2c1)CCC3	-1	-2	1	4	20	3	nt	nt	nt
CC(=NCc1ccc2c(c1)OCO2)c1c(O)n(-c2ccc(C)cc2)c(=O)[nH]c1=O	-5	15	16	12	-1	4	nt	nt	nt
CC(N)C(=O)OC(C)(C)Cc1ccc(Cl)cc1 (stereo not drawn)	-10	14	69*	11	nt	12	56*	48	56*
C[C@]12CCC3C(CC[C@H]4C[C@@H](O)CC[C@]34C)C1C[C@@H](O)[C@@H]2O (stereo partly drawn)	-6	nt	nt	nt	nt	nt	nt	nt	nt
Cc1ccc(-n2c(O)c(C=NCCCn3ccnc3)c(=O)[nH]c2=O)cc1	2	15	20	-7	-4	14	nt	nt	nt
CC(C)CC(NC(=O)CCCNC(=O)CCC(=O)OC1O[C@H]2OC3(C)CC[C@H]4[C@H](C)CCC(C1C)C24OO3)C(=O)O (stereo partly drawn)	-92	3	5	23	-2	40	nt	nt	nt
CC1CN=C(NCc2ccc(F)cc2)S1 (stereo not drawn)	3	-3	17	-7	11	7	nt	nt	nt
CC(=O)O[C@H]1CC[C@@]2(C)C(=CC[C@@H]3[C@@H]2CC[C@]2(C)C(=O)CC[C@@H]32)C1	39	-125	58*	7	nt	-31	59*	59*	40
c1ccc(-c2cc(-c3ccccc3)[n+](-c3ccccc3)c(-c3ccccc3)c2)cc1	-26	24	14	20	27	22	nt	nt	nt
CCN(CCNc1ccc([N+](=O)[O-])c2cccnc12)S(=O)(=O)c1ccc(Cl)cc1	5	2	50*	8	-1	12	65*	37	34
CCCCCCCCCCCCCCCC[N+](C)(C)C	109*	29	60*	44	103*	-15	53*	55*	59*
CC(C)c1ccc(-n2c(O)c(/C=N/NC(=O)c3ccccc3O)c(=O)[nH]c2=S)cc1	-2	-23	7	8	70*	16	nt	nt	nt
Fc1ccc(C(OCCN2CCN(CCCc3ccccc3)CC2)c2ccc(F)cc2)cc1	17	-78	50*	-65	5	-54	59*	nt	nt
COC(=O)C1=C(c2cccc(OCc3ccccc3)c2)C[C@@H]2CC[C@H]1N2C(=O)NCc1ccc(C(F)(F)F)cc1	-10	7	22	20	nt	15	nt	nt	nt
